Measured values reported in PubChem BioAssay (Tox21).
Results filed as inconclusive are left out. Active and inactive are the calls of the source. Unless noted, calls come from the whole dose curve; as a rule, active = well fitted curve in the direction sought with a large enough effect in the repeat runs; inconclusive = weak or mixed curves; inactive = no such curve, though single readings can be large; an effect the other way counts as inactive or inconclusive.

Legend:
[1] = target: Thyrotropin-releasing hormone receptor (Homo sapiens) (UniProt P34981); assay: qHTS assay to identify small molecule agonists of the thyrotropin-releasing hormone receptor (TRHR) signaling pathway (AID 1346891; calls by dose curve;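 note: HEK293 cells expressing TRHR with calcium dye readout; series mostly up to about 58 µM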)
How it was run: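 Compounds were tested as agonists at 15 concentrations, in triplicate, on TRHR-Hek293 cells; calcium-sensitive dye fluorescence was recorded for 3 min following addition.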

[2] = Human pregnane X receptor (PXR) small molecule agonists, qHTS cell viability counter screen (AID 1346977); note: nearly all actives have a fitted effect of over 50% in size; note: potency is the fitted concentration of half-maximal effect
How it was run: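 Viability counter screen: CellTiter-Fluor signal in PXR-Luc HepG2 cells, 24hr compound exposure, 37C, 5% CO2.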

[3] = Caspase-3/7 induction in HepG2 cells by small molecules, qHTS assay (AID 1346978); note: nearly all actives have a fitted effect of over 15% in size
How it was run: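 Caspase-3/7 induction was measured by Caspase-Glo 3/7 luminescence (30 min, room temperature) after a 17 hr compound exposure of wild-type HepG2 cells seeded at 2,000 per well and pre-incubated 5 hr.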

[4] = Caspase-3/7 induction in CHO-K1 cells by small molecules, qHTS cell viability counter screen (AID 1346979); note: nearly all actives have a fitted effect of over 35% in size
How it was run: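 Viability readout by fluorescence (CellTiter-Fluor) on wild-type CHO-K1 cells exposed for 16hr at 37C and 5% CO2 to compounds delivered in DMSO; reagent incubated 1hr before reading.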

[5] = Caspase-3/7 induction in CHO-K1 cells by small molecules, qHTS assay (AID 1346980); note: nearly all actives have a fitted effect of over 15% in size
How it was run: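 Luminescent Caspase-Glo 3/7 read (30min, room temperature) quantified apoptosis induction. Cells were wild-type CHO-K1, treated with compound for 17hr at 37 C and 5% CO2.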

[6] = Caspase-3/7 induction in HepG2 cells by small molecules, qHTS cell viability counter screen (AID 1346981); note: series mostly up to about 92 µM; nearly all actives have a fitted effect of over 30% in size
How it was run: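 After a 5-hr attachment period at 37 C and 5% CO2, wild-type HepG2 cells received compounds in DMSO. Sixteen hours later CellTiter-Fluor was dispensed and the fluorescent signal quantified after a further hour.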

[7] = target: Nuclear receptor subfamily 1 group I member 2 (Homo sapiens) (UniProt O75469); assay: Human pregnane X receptor (PXR) small molecule agonists, qHTS assay (AID 1346982); note: nearly all actives have a fitted effect of over 35% in size; note: potency is the fitted concentration of half-maximal effect
How it was run: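 Tox21 qHTS; PXR-Luc HepG2; compounds pinned from DMSO; 24 hr, 37 C; ONE-Glo luciferase detection, 30 min room temperature.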
% is set by controls: 0 for no effect and ±100 for the full control effect.

Sequence of Nuclear receptor subfamily 1 group I member 2 (Homo sapiens) (O75469 whole entry, looked up): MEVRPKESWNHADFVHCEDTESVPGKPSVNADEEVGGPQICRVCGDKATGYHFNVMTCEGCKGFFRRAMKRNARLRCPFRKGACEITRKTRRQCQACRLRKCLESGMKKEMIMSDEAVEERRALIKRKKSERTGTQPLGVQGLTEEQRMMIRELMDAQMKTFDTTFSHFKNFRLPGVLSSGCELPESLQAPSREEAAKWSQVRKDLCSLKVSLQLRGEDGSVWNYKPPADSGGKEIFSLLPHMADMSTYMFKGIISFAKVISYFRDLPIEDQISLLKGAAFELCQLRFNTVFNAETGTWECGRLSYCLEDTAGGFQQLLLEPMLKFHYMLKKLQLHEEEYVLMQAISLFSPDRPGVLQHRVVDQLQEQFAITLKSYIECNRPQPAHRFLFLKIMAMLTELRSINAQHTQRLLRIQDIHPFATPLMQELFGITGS
Sequence of Thyrotropin-releasing hormone receptor (Homo sapiens) (P34981 whole entry, looked up): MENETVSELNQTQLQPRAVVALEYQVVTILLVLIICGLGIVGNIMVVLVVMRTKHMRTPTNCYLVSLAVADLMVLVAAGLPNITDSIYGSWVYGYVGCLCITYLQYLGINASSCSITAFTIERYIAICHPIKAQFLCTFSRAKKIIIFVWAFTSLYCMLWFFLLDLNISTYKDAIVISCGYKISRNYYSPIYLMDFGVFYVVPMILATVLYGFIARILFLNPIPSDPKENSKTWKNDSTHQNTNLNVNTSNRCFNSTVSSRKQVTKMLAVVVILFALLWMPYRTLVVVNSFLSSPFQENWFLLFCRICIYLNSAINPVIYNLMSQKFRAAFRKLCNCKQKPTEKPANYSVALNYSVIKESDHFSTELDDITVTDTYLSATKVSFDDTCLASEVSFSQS

O=S(=O)(c1cccc2cnccc12)N1CCCNCC1
inactive: outcome [1] | outcome [3] | Potency [4] | outcome [5] | outcome [6]
active: Potency [2] 26.6 µM

C#CC(C)(O)CC(C)C (centres undefined)
inactive: outcome [1] | Potency [2] | outcome [3] | Potency [4] | outcome [5]

CCC(=O)/C=C/c1ccc(OC)cc1
inactive: outcome [1] | Potency [2] | outcome [3] | Potency [4] | outcome [5] | outcome [6]

CC(C)(O)c1ccccc1
inactive: outcome [1] | Potency [2] | outcome [3] | Potency [4] | outcome [5] | outcome [6] | Potency [7]

C=C[Si](OC)(OC)OC
inactive: outcome [1] | Potency [2] | outcome [3] | Potency [4] | outcome [5] | outcome [6] | Potency [7]

CCCCCCC(=O)OCC
inactive: outcome [1] | Potency [2] | outcome [3] | Potency [4] | outcome [5] | outcome [6]

C#CC(O)C(CC)CCCC (centres undefined)
inactive: outcome [1] | Potency [2] | outcome [3] | Potency [4] | outcome [5] | outcome [6]

Nc1ccc2cc(S(=O)(=O)O)ccc2c1
inactive: outcome [1] | Potency [2] | outcome [3] | Potency [4] | outcome [5] | outcome [6]

N#CCc1ccccc1[N+](=O)[O-]
inactive: outcome [1] | Potency [2] | outcome [3] | Potency [4] | outcome [5] | outcome [6]

CCCCNc1ccccc1
inactive: outcome [1] | Potency [2] | outcome [3] | Potency [4] | outcome [5] | outcome [6]

O=C(O)C1CCC1
inactive: outcome [1] | Potency [2] | outcome [3] | Potency [4] | outcome [5] | outcome [6] | Potency [7]

COc1cccc(Br)c1
inactive: outcome [1] | Potency [2] | outcome [3] | Potency [4] | outcome [5] | outcome [6] | Potency [7]

C=CCOc1nc(OCC=C)nc(OCC=C)n1
inactive: outcome [1] | Potency [2] | outcome [3] | Potency [4] | outcome [5]

CCCOCC(C)OCC(C)O (centres undefined)
inactive: outcome [1] | Potency [2] | outcome [3] | Potency [4] | outcome [5] | outcome [6]

OCC(CO)(CO)COCC(CO)(CO)CO
inactive: outcome [1] | Potency [2] | outcome [3] | Potency [4] | outcome [5] | outcome [6]

CC(C)CCCCCCN
inactive: outcome [1] | Potency [2] | outcome [3] | Potency [4] | outcome [5]

C=CCOCC(O)CS(=O)(=O)O (centres undefined)
inactive: outcome [1] | Potency [2] | outcome [3] | Potency [4] | outcome [5]

CO[Si](OC)(OC)OC
inactive: outcome [1] | Potency [2] | outcome [3] | Potency [4] | outcome [5]

CCC(C)OC(=O)N1CCCCC1CCO (centres undefined)
inactive: outcome [1] | Potency [2] | outcome [3] | Potency [4] | outcome [5] | outcome [6] | Potency [7]

CC/C=C\CCCCO
inactive: outcome [1] | Potency [2] | outcome [3] | Potency [4] | outcome [5] | outcome [6]

CCCc1ccc(N)cc1
inactive: outcome [1] | Potency [2] | outcome [3] | Potency [4] | outcome [5] | outcome [6]

CC(=O)O[C@H](CC(=O)[O-])C[N+](C)(C)C
inactive: outcome [1] | Potency [2] | outcome [3] | Potency [4] | outcome [5] | outcome [6]

CCN1CCN(c2cc3c(cc2F)c(=O)c(C(=O)O)cn3C2CC2)CC1
inactive: outcome [1] | Potency [2] | outcome [3] | Potency [4] | outcome [5] | outcome [6]

CNc1ncnc2nc[nH]c12
inactive: outcome [1] | Potency [2] | outcome [3] | Potency [4] | outcome [5] | outcome [6]

CNC(=O)c1c(I)c(NC(=O)CCCCC(=O)Nc2c(I)c(C(=O)O)c(I)c(C(=O)NC)c2I)c(I)c(C(=O)O)c1I
inactive: outcome [1] | Potency [2] | outcome [3] | Potency [4] | outcome [5] | outcome [6]

CCCOc1ccccc1-c1nc2n[nH]nc2c(=O)[nH]1
inactive: outcome [1] | Potency [2] | outcome [3] | Potency [4] | outcome [5] | outcome [6] | Potency [7]

COCc1ccc(COC)cc1
inactive: outcome [1] | Potency [2] | outcome [3] | Potency [4] | outcome [5] | outcome [6]

CCCCOCC(C)OCC(C)O (centres undefined)
inactive: outcome [1] | Potency [2] | outcome [3] | Potency [4] | outcome [5] | outcome [6]

CCCCN(CCO)CCO
inactive: outcome [1] | Potency [2] | outcome [3] | Potency [4] | outcome [5] | outcome [6] | Potency [7]

NC1CCN(c2cccc(Cl)n2)CC1
inactive: outcome [1] | Potency [2] | outcome [3] | Potency [4] | outcome [5] | outcome [6]

CC(C)(C)C(=O)/C=C/c1ccc(Cl)cc1
inactive: outcome [1] | Potency [2] | outcome [3] | Potency [4] | outcome [5]

C(=C(c1ccccc1)c1ccccc1)c1ccccc1
inactive: outcome [1] | Potency [2] | outcome [3] | Potency [4] | outcome [5] | outcome [6]

OC1OC[C@@H](O)[C@H](O)[C@H]1O (some centres undefined)
inactive: outcome [1] | Potency [2] | outcome [3] | Potency [4] | outcome [5]

Nc1ncnc2c1ncn2Cc1c(F)cccc1Cl
inactive: outcome [1] | Potency [2] | outcome [3] | Potency [4] | outcome [5] | outcome [6]

COC(=O)C1=C(C)NC(C)=C(C(=O)OCC(C)=O)C1c1ccccc1[N+](=O)[O-] (centres undefined)
inactive: outcome [1] | Potency [2] | outcome [3] | Potency [4] | outcome [5]

CC(C)(C)OC(=O)N1C[C@@H](F)C[C@H]1C(=O)O
inactive: outcome [1] | Potency [2] | outcome [3] | Potency [4] | outcome [5] | outcome [6]

C=C(C)C1CC=C(C)C(O)C1 (centres undefined)
inactive: outcome [1] | Potency [2] | outcome [3] | Potency [4] | outcome [5] | outcome [6]

NC(=O)c1c(Cl)cccc1Cl
active: Potency [7] 0.0611 µM
inactive: outcome [1] | Potency [2] | outcome [3] | Potency [4] | outcome [5] | outcome [6]

CC(=O)CCc1ccc(O)cc1
inactive: outcome [1] | Potency [2] | outcome [3] | Potency [4] | outcome [5] | outcome [6] | Potency [7]

C=CC(=O)OCCCCCC
inactive: outcome [1] | Potency [2] | outcome [3] | Potency [4] | outcome [5] | outcome [6] | Potency [7]

CCCC(C)C(=O)O (centres undefined)
inactive: outcome [1] | Potency [2] | outcome [3] | Potency [4] | outcome [5] | outcome [6] | Potency [7]

CN(C)C(=O)Nc1ccccc1
inactive: outcome [1] | Potency [2] | outcome [3] | Potency [4] | outcome [5] | outcome [6] | Potency [7]

CCO[Si](C)(OCC)OCC
inactive: outcome [1] | Potency [2] | outcome [3] | Potency [4] | outcome [5] | outcome [6] | Potency [7]

CCCCCCCCCCCCCCCCCC(=O)OCCCCCCCCCCCCCC(C)C
inactive: outcome [1] | Potency [2] | outcome [3] | Potency [4] | outcome [5] | outcome [6] | Potency [7]

CN(C)N=Nc1ccccc1
inactive: outcome [1] | Potency [2] | outcome [3] | Potency [4] | outcome [5] | outcome [6] | Potency [7]

CC(C)COC(=O)c1ccccc1O
inactive: outcome [1] | Potency [2] | outcome [3] | Potency [4] | outcome [5] | outcome [6] | Potency [7]

C=C(C)C(=O)OCCC(C)OC(=O)C(=C)C (centres undefined)
inactive: outcome [1] | Potency [2] | outcome [3] | Potency [4] | outcome [5] | outcome [6] | Potency [7]

NC(=S)Nc1cccc2ccccc12
inactive: activation [1] -0.377% [at 5.23 µM] | activity change, negative = cytotoxicity [2] -0.344% [at 8.39 µM] | caspase activation [3] 1% [at 8.39 µM] | activity change, negative = cytotoxicity [4] -1.57% [at 8.39 µM] | caspase-3/7 activation [5] 0.137% [at 8.39 µM] | activity change, negative = cytotoxicity [6] -1.33% [at 8.39 µM] | activation [7] -0.9% [at 8.39 µM]

CCO[Si](CCCN=C=O)(OCC)OCC
inactive: outcome [1] | Potency [2] | outcome [3] | Potency [4] | outcome [5] | outcome [6] | Potency [7]

CC(C)c1cccc(O)c1
inactive: outcome [1] | Potency [2] | outcome [3] | Potency [4] | outcome [5] | outcome [6] | Potency [7]

CCCCCCOC(=O)c1ccccc1O
inactive: outcome [1] | Potency [2] | outcome [3] | Potency [4] | outcome [5] | outcome [6] | Potency [7]

OC[C@H]1O[C@@H]2O[C@H]3[C@H](O)[C@@H](O)[C@@H](O[C@H]4[C@H](O)[C@@H](O)[C@@H](O[C@H]5[C@H](O)[C@@H](O)[C@@H](O[C@H]6[C@H](O)[C@@H](O)[C@@H](O[C@H]7[C@H](O)[C@@H](O)[C@@H](O[C@H]8[C@H](O)[C@@H](O)[C@@H](O[C@H]9[C@H](O)[C@@H](O)[C@@H](O[C@H]1[C@H](O)[C@H]2O)O[C@@H]9CO)O[C@@H]8CO)O[C@@H]7CO)O[C@@H]6CO)O[C@@H]5CO)O[C@@H]4CO)O[C@@H]3CO
inactive: outcome [1] | Potency [2] | outcome [3] | Potency [4] | outcome [5] | outcome [6] | Potency [7]

CCCCCCC(CCCCCCCCCCC(=O)OCC(COC(C)=O)OC(C)=O)OC(C)=O (centres undefined)
inactive: outcome [1] | Potency [2] | outcome [3] | Potency [4] | outcome [5] | outcome [6] | Potency [7]

O=C1CC2(CCCC2)CC(=O)N1
inactive: outcome [1] | Potency [2] | outcome [3] | Potency [4] | outcome [5] | outcome [6] | Potency [7]

CC(C)CCCC(C)NCCC(C)C (centres undefined)
inactive: outcome [1] | Potency [2] | outcome [3] | Potency [4] | outcome [5] | outcome [6] | Potency [7]

O=c1[nH]c(=O)n([C@H]2O[C@H](CO)[C@@H](O)[C@@H]2O)cc1/C=C\Br
inactive: outcome [1] | Potency [2] | outcome [3] | Potency [4] | outcome [5] | outcome [6] | Potency [7]

C1COCCO1
inactive: outcome [1] | Potency [2] | outcome [3] | Potency [4] | outcome [5] | outcome [6] | Potency [7]

CC(O)CN(CCCN(C)C)CCCN(C)C (centres undefined)
inactive: outcome [1] | Potency [2] | outcome [3] | Potency [4] | outcome [5] | outcome [6] | Potency [7]

CC(C)c1cccc(C(C)C)c1N
inactive: outcome [1] | Potency [2] | outcome [3] | Potency [4] | outcome [5] | outcome [6] | Potency [7]

CC(C)CCOC(=O)CC(C)C
inactive: outcome [1] | Potency [2] | outcome [3] | Potency [4] | outcome [5] | outcome [6] | Potency [7]

COc1ccc(COC=O)cc1
inactive: outcome [1] | Potency [2] | outcome [3] | Potency [4] | outcome [5] | outcome [6] | Potency [7]
